This passage reports growth results from PubChem BioAssay (NCI).

Some test systems named below: SR leukemia; RPMI-8226 leukemia; OVCAR-8 ovarian; OVCAR-5 ovarian; OVCAR-4 ovarian; SK-OV-3 ovarian; IGROV1 ovarian; OVCAR-3 ovarian; HS 578T breast; NCI/ADR-RES ovarian; T-47D breast; BT-549 breast; MDA-MB-435 melanoma; SW-620 colon; MCF7 breast; HCT-116 colon; HCC-2998 colon; KM12 colon.
Common to all, as to assay: NCI-60 one-dose screen, 48 h (100 = growth as untreated, 0 = no growth, -100 = all killed)
Settings in all cases: 10 µM unless noted

Compounds without any hit were thinned out: in the full panel of roughly 83,000, 20% have a hit.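 In brief: 96-well plates, 48 h treatment, single concentration, percent growth endpoint.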 A number with no mark means an inactive call. Calls of active or inactive are those of the source. Rule for the calls: active = growth percent below 10; inactive = the rest.

For `O=c1[nH]c2ccc(Br)cc2c2c1C(c1ccc(Cl)cc1)c1c(ncn3nc(-c4ccco4)nc13)O2` (centres undefined), the growth in the experiment on SR leukemia is 62.3%; in the experiment with RPMI-8226 leukemia it was 58.4%; in the experiment with OVCAR-8 ovarian, 79.3%; with OVCAR-5 ovarian, 73.6%; in the experiment on OVCAR-4 ovarian, 67.5%; in the experiment on SK-OV-3 ovarian, 59.8%. Further, the growth with IGROV1 ovarian is 44%; in the experiment with OVCAR-3 ovarian, 81.7%; with HS 578T breast, 35.6%; with NCI/ADR-RES ovarian it was 88.2%; in the experiment with T-47D breast, 60.9%; with BT-549 breast it was 76.9%. In addition, the growth was 85.2% in the experiment with MDA-MB-435 melanoma; 73.6% in the experiment with SW-620 colon; 68.7% in the experiment with MCF7 breast; 67.5% in the experiment on HCT-116 colon; 86.6% with HCC-2998 colon; 94.5% in the experiment with KM12 colon.
`COc1cc(/C=N\NC(=O)CN2CCN(c3cc4c(cc3F)c(=O)c(C(=O)N/N=C/c3cc(OC)c(OC)c(OC)c3)cn4C3CC3)CC2)cc(OC)c1OC`: the growth with SR leukemia was 2.97% (active); with RPMI-8226 leukemia it was 0.709% (active); in the experiment on OVCAR-8 ovarian, 22.4%; with OVCAR-5 ovarian, 19.6%; in the experiment with OVCAR-4 ovarian it was -17.7% (active); in the experiment with SK-OV-3 ovarian it was 19.2%. The growth in the experiment with IGROV1 ovarian is -16.6% (active); with OVCAR-3 ovarian, -75.2% (active); with HS 578T breast, -0.587% (active); in the experiment with NCI/ADR-RES ovarian, 103%; with T-47D breast, -12.3% (active); with BT-549 breast it was -17.7% (active). Also, the growth is -45.1% (active) in the experiment on MDA-MB-435 melanoma; 6.11% (active) in the experiment on SW-620 colon; 7.55% (active) in the experiment with MCF7 breast; -32.5% (active) in the experiment on HCT-116 colon; -95.2% (active) with HCC-2998 colon; -61.7% (active) in the experiment on KM12 colon.
With `CN(CCCCCl)P(=O)(OCc1ccc([N+](=O)[O-])o1)C(F)(F)C[C@H](NC(=O)CNC(=O)c1ccc(N=[N+]=[N-])cc1)C(=O)NCCc1ccc(O)cc1` (some centres undefined), the growth in the experiment on SR leukemia was 9.22% (active); in the experiment with RPMI-8226 leukemia, 87.3%; in the experiment on OVCAR-8 ovarian, 107%; in the experiment with OVCAR-5 ovarian it was 123%; in the experiment on OVCAR-4 ovarian it was 95.2%; in the experiment on SK-OV-3 ovarian it was 113%. In addition, the growth in the experiment with IGROV1 ovarian is 84.3%; with OVCAR-3 ovarian, 109%; in the experiment on HS 578T breast, 84.4%; with NCI/ADR-RES ovarian it was 103%; in the experiment with T-47D breast, 90.5%; in the experiment with BT-549 breast it was 79%. Besides, the growth in the experiment on MDA-MB-435 melanoma is 41.5%; in the experiment with SW-620 colon, 37.6%; in the experiment with MCF7 breast, 61.6%; in the experiment on HCT-116 colon it was 78.4%; in the experiment on HCC-2998 colon it was 98.4%; in the experiment on KM12 colon it was 91.1%.
As to `Fc1ccc(-c2nc(-c3nc4ncccc4[nH]3)cc3c2[nH]c2ccccc23)cc1F`, the growth was 76% with SR leukemia; 45.7% in the experiment on RPMI-8226 leukemia; 66.6% in the experiment with OVCAR-8 ovarian; 93.5% in the experiment with OVCAR-5 ovarian; 60.2% in the experiment on OVCAR-4 ovarian; 111% in the experiment on SK-OV-3 ovarian. Further, the growth with IGROV1 ovarian is 62.3%; in the experiment with OVCAR-3 ovarian, 82%; in the experiment on HS 578T breast it was 96%; in the experiment on NCI/ADR-RES ovarian it was 61.4%; with T-47D breast, 51.7%; with BT-549 breast, 84%. Further, the growth in the experiment on MDA-MB-435 melanoma was 66.1%; in the experiment with SW-620 colon, 102%; in the experiment with MCF7 breast, 38.7%; with HCT-116 colon, 30.3%; with HCC-2998 colon, 100%; in the experiment with KM12 colon, 71.9%.
As for `O=C1/C(=C/c2ccc(Cl)cc2)CN(C(=O)CCN2CCC(=NO)CC2)C/C1=C\c1ccc(Cl)cc1`, the growth is -5.09% (active) in the experiment on SR leukemia; -34.1% (active) in the experiment on RPMI-8226 leukemia; -89.8% (active) in the experiment on OVCAR-8 ovarian; -63.6% (active) in the experiment with OVCAR-5 ovarian; -78.6% (active) with OVCAR-4 ovarian; -38.2% (active) with SK-OV-3 ovarian. Also, the growth was -67.2% (active) in the experiment on IGROV1 ovarian; -97.5% (active) in the experiment with OVCAR-3 ovarian; -20.3% (active) in the experiment with HS 578T breast; 1.6% (active) with NCI/ADR-RES ovarian; -37.2% (active) in the experiment with T-47D breast; -88% (active) in the experiment on BT-549 breast. Further, the growth is -94.7% (active) in the experiment with MDA-MB-435 melanoma; -61.1% (active) with SW-620 colon; -53.3% (active) with MCF7 breast; -48% (active) in the experiment on HCT-116 colon; -76.1% (active) in the experiment on HCC-2998 colon; -86.1% (active) with KM12 colon.
With `CC(C)(C)OC(=O)NCCc1ccc(N=C=S)cc1`, the growth in the experiment with SR leukemia was 22.5%; with RPMI-8226 leukemia it was 9.22% (active); in the experiment on OVCAR-8 ovarian, 86%; with OVCAR-5 ovarian, 82.7%; in the experiment with OVCAR-4 ovarian, 76.9%; in the experiment on SK-OV-3 ovarian it was 97.1%. Moreover, the growth in the experiment on IGROV1 ovarian is 71.8%; in the experiment on OVCAR-3 ovarian, 72.7%; with HS 578T breast, 92.3%; in the experiment with NCI/ADR-RES ovarian, 75.6%; with T-47D breast it was 41.5%; in the experiment on BT-549 breast, 62.3%. In addition, the growth is 71.3% with MDA-MB-435 melanoma; 71.4% with SW-620 colon; 52% in the experiment on MCF7 breast; 65.5% in the experiment with HCT-116 colon; 89.9% in the experiment with HCC-2998 colon; 60.8% with KM12 colon.
As to `CC1=C(C#N)C(=O)NC(C)C1` (centres undefined), the growth with SR leukemia is 110%; in the experiment with RPMI-8226 leukemia it was 105%; in the experiment on OVCAR-8 ovarian it was 102%; in the experiment on OVCAR-5 ovarian it was 95.5%; in the experiment with OVCAR-4 ovarian it was 110%; in the experiment on SK-OV-3 ovarian, 103%. Further, the growth with IGROV1 ovarian was 105%; in the experiment on OVCAR-3 ovarian, 103%; in the experiment on HS 578T breast it was 97.2%; in the experiment on NCI/ADR-RES ovarian, 102%; with T-47D breast, 91.4%; in the experiment on BT-549 breast it was 101%. Besides, the growth with MDA-MB-435 melanoma is 107%; with SW-620 colon, 106%; in the experiment on MCF7 breast it was 101%; with HCT-116 colon, 110%; with HCC-2998 colon it was 79.8%; in the experiment on KM12 colon, 107%.
For `Clc1ccc2c(NC3CCC(NC4CCCCC4)CC3)ccnc2c1` (centres undefined), the growth in the experiment on SR leukemia is -3.32% (active); with RPMI-8226 leukemia, 39.4%; with OVCAR-8 ovarian, 52.2%; in the experiment on OVCAR-5 ovarian, 84.4%; with OVCAR-4 ovarian, 50%; in the experiment on SK-OV-3 ovarian, 73.4%. Further, the growth is 83.4% in the experiment on IGROV1 ovarian; 85.3% in the experiment on OVCAR-3 ovarian; 67.5% in the experiment with HS 578T breast; 68% with NCI/ADR-RES ovarian; 48.1% in the experiment with T-47D breast; 86.8% in the experiment with BT-549 breast. Moreover, the growth in the experiment on MDA-MB-435 melanoma is 26.8%; with SW-620 colon, 32.7%; in the experiment with MCF7 breast, 37.8%; in the experiment on HCT-116 colon, 35.8%; in the experiment with HCC-2998 colon, 65.2%; in the experiment with KM12 colon, 67.2%.
